Measured values: the supplement of paper PMC6555819

Experiments:
Assay in all cases: PBM binding z-score (relative to random genomic background probes); higher = stronger binding; sequences stand for … in GC…GCGATTGACAGCGTAGAATGAAGG
[1] = tested on: RARb homodimer (NR concentration 270 nM)
Method in brief: (§1)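 Scanned fluorescence from custom Agilent 4×180K protein-binding microarrays was regression-normalized. Binding z-scores use random background probes as reference. Ligand-free nuclear receptor dimers were incubated on the arrays for 1 h and detected with antibodies against each partner (one per run).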

[2] = tested on: RARg:RXRa (NR concentration 270 nM, RXRa partner concentration 90 nM)
Method in brief: as §1

[3] = tested on: RARg homodimer (NR concentration 270 nM)
Method in brief: as §1

[4] = tested on: RXRa DBDmut IVT, anti-RXR (DBD mutation: RXRa K156A/R161A, NR concentration 90 nM)
Method in brief: as §1

[5] = tested on: RXRa homodimer (NR concentration 180 nM)
Method in brief: as §1

[6] = tested on: THRa:RXRa (NR concentration 90 nM, RXRa partner concentration 90 nM)
Method in brief: as §1

[7] = tested on: THRa homodimer (NR concentration 90 nM)
Method in brief: as §1

[8] = tested on: VDR homodimer (NR concentration 270 nM)
Method in brief: as §1

Sequence | PBM binding z-score [1] | PBM binding z-score [2] | PBM binding z-score [3] | PBM binding z-score [4] | PBM binding z-score [5] | PBM binding z-score [6] | PBM binding z-score [7] | PBM binding z-score [8]
TAGCCTAGGTAATTGGGCCAGTATAGTACGCATC | -0.403 | -0.17 | -0.133 | -1.07 | -0.301 | -0.106 | -0.68 | -0.642
AGAATGAGGTAACCAAAGATCAGGGAAACGCTTG | -0.385 | 0.568 | 0.561 | -0.346 | 0.827 | 2.05 | 0.539 | -0.262
TCGAGTAGGTTAGGGGCATTTAGAATGGCGTCGA | 0.875 | 0.265 | 0.0778 | 0.475 | 0.534 | 0.793 | 0.327 | 0.777
TCATTTAGGTAAAAGGTGAAAGTCGGTGTGGTAA | 1.9 | 1.81 | 1.04 | 1.68 | 2.47 | 2.14 | 0.844 | 0.375
CAGGCTAGGTCAGGGCCAGTATAGGAGGAACGTT | 2.77 | 3.07 | 4.16 | -0.54 | 1.45 | 1.95 | 0.49 | 0.035
CTACCAAGGTGAACAAGGTCGTGGATTACTATTC | 2.22 | 2.24 | 1.63 | 0.592 | 2.7 | 3.64 | 2.18 | 1.27
ATCTCCAGGTAAAAGTTCAGTGAATCCCGAGGAT | 2.54 | 2.14 | 2.33 | 0.595 | 1.94 | 1.57 | 0.432 | 1.84
CAAACTAGGTCCCAGAGGTCAAAGTCCGTGCGTA | 4.35 | 5.07 | 4.38 | 2.04 | 5.62 | 3.67 | 1.58 | 3.87
CCTACTGGGCCACGAAAGGTCATCGATTCAGTGA | 4.88 | 5.15 | 4.75 | 0.398 | 5.62 | 4 | 1.08 | 1.56
GCGACTGTGGCAAAGCAGGTTACCATAAGGTTGG | 0.168 | -0.101 | -0.193 | -0.432 | 0.102 | 1.22 | -0.306 | -1.03
ATCTCTAGGTAACCAAGTCCAGTGAATGCCGAAC | 0.289 | 0.196 | 0.238 | 0.275 | 0.184 | 0.825 | 0.807 | 0.463
GCTAGTTGGTCCGTAAAAGGTCACACACCGGTCG | 5 | 5.04 | 4.7 | 0.491 | 5.6 | 3.5 | 1.82 | 1.94
ATATCTAGGTTAGCTGGGGTCATTCAGACTAGGC | 3.96 | 4.04 | 3.18 | 1.88 | 5.32 | 5.07 | 3.53 | 5.14
CAAACTAGGTCAAGAGGTCAGAGTCCGCTTCCCG | 5.42 | 7.29 | 7.22 | 2.53 | 6.9 | 3.88 | 2.15 | 3.34
AGAACGAGGGCACGCTGAGTTGACAGCAGAGTAG | 1.43 | 2.35 | 2.33 | 1.6 | 1.73 | 2.16 | -0.174 | 1.79
TCTGCTAGGTCAACGATGGTCAGCTAATCTGCTA | 3.36 | 4.01 | 4.95 | 1.24 | 2.42 | 3.15 | 0.461 | -0.403
CCTATTAGTTGACCGTAAGGGCAACCGAAGCTCG | 2.75 | 1.73 | 1.51 | 0.339 | 0.616 | 2.29 | 1.78 | 1.06
ATCGAAAGGTCGAATGTGAGTATACCCACCCGAA | 2.63 | 3.91 | 3.72 | 1.77 | 4.23 | 2.01 | -0.0283 | 1
ATACTAAGGTGATCGTGAGGTCGTTGATACTAAC | 1.76 | 2.89 | 1.27 | 1.35 | 2.06 | 3.7 | 3.46 | 3.43
TCATATAGGTAGATGCTAGGTGAAAGTCCGATCT | 0.362 | 0.127 | 0.207 | 1.14 | 0.611 | 0.969 | 0.547 | 0.276
AGTCAAAGTTCAGAACGAGGTAACGTAAAGCACG | 2.66 | 4.62 | 4.15 | 3.09 | 2.76 | 3.63 | 0.7 | 1.94
CCTTACGGGTCACGAGGTTATAACACGACGAGCG | 3.99 | 6.07 | 5.32 | 1.5 | 6.99 | 3.79 | 0.991 | 1.63
TCTAGTTGGTCACGAAGGTCACACACGACGGGTA | 4.07 | 4.7 | 5.06 | 1.09 | 4.24 | 3.02 | 1.5 | 2.09
CGAACTAGGTCATCGACAGGACAGTGAATAGTAA | 2.75 | 4.84 | 4.87 | 2.2 | 2.72 | 3.06 | 0.98 | 1.39
AGAATGAGGTTATACGTGGATCAGGGAAGAAAGT | 1.08 | 1.69 | 0.925 | 1.84 | 2.1 | 2.48 | 1.1 | 1.21
CGGACTGGGGCAGAAAGGTTACCATACCATCCGG | 2.51 | 1.79 | 1.69 | -0.693 | 1.85 | 1.29 | -0.00516 | 0.148
CCCGAAAGGTCGTGCTCAGGTGAGTATACCAAAC | 2.89 | 5.06 | 4.02 | 2.2 | 4.95 | 4.1 | 1.71 | 1.48
ACTATTAGTTGACTTAGGGCAGCCGATACGACGC | 0.54 | 0.527 | 0.729 | 0.712 | 0.378 | 0.635 | 0.246 | 0.0585
